PPARg SRC2 recr: agonists of SRC-2 recruitment by human PPARgamma; PPARgamma LBD-SRC-2 recruitment, biochemical; AID 1032; activation, % at 8 µM; 0.34% of 200,000 active; P37231; in the data active means activation above about 22%;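 further: 0% = vehicle and 100% = reference agonist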
Target sequence (P37231 whole entry, looked up, the tested form may be a part): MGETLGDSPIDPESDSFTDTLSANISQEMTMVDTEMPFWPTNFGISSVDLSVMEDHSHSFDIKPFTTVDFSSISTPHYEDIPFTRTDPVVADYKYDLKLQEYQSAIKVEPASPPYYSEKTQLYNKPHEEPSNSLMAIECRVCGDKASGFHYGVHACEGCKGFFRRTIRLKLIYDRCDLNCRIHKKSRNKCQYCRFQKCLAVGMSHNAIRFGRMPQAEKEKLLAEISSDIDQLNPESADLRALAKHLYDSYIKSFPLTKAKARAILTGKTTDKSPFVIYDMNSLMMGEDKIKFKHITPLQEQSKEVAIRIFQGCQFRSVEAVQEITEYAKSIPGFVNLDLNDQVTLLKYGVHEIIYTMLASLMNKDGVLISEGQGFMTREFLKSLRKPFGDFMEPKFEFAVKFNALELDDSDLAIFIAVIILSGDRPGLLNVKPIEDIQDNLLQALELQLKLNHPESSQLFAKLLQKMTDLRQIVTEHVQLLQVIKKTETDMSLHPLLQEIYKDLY
PPARg SRC3 recr: promotes SRC-3 coactivator recruitment by human PPARgamma | AID 731 | P37231 | biochemical PPARgamma/SRC-3 coactivator recruitment assay | activation, % at 8 µM | 0.26% of 200,000 active; in the data active means activation above about 23%;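 further: 0% = DMSO and 100% = reference agonist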
PPARg SRC-1 ag: agonists of human PPARgamma SRC-1 coactivator recruitment | PPARgamma-SRC-1 coactivator recruitment biochemical assay | activation, % at 8 µM | 0.41% of 200,000 active; in the data active means activation above about 19%;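 further: 0% = DMSO and 100% = reference agonist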
SRC3 TRFRET art: TR-FRET artefact, counter-screen to PPARgamma/SRC-3 agonist assay. AID 1048. PPARgamma/SRC-3 format; stronger effect = higher value. 0.39% of 99,000 active. TR-FRET ratio at 8 µM
SRC1 TRFRET art: TR-FRET artefact, counter-screen to PPARgamma/SRC-1 agonist assay; 0.34% of 99,000 active; TR-FRET ratio at 8 µM; AID 1051; TR-FRET detection artefact counter-screen, emission ratio; stronger effect = higher value; in the data active means TR-FRET ratio above about 2300
TR-FRET SRC-2 ct: counter-screen for PPARgamma SRC-2 recruitment agonists: TR-FRET artefact | 0.4% of 200,000 active | stronger effect = higher value | TR-FRET ratio at 8 µM
* = called active by the depositor; x = no result given. An excerpt weighted towards active compounds, which were near 0.9% of everything screened. Unless noted, no stated cut-off is given here; in the data, active means TR-FRET ratio above about 2000; inactive means the rest.

SMILES	PPARg SRC2 recr	PPARg SRC3 recr	PPARg SRC-1 ag	SRC3 TRFRET art	SRC1 TRFRET art	TR-FRET SRC-2 ct
COc1ccc(C2CC(c3ccccc3)=NN2C(=O)COC(=O)c2cc(S(=O)(=O)N3CCOCC3)ccc2Cl)cc1 (stereo unspecified)	-7	4	-1	1778	2224	2080*
Cc1cccc(N(CC(=O)N2CCN(c3ccc(F)cc3)CC2)S(C)(=O)=O)c1C	0	2	29*	1507	2469*	1524
Oc1ccc(N=Cc2cc(Br)c(N3CCOCC3)o2)cc1	0	6	-6	1705	1576	1652
N#Cc1c(NC(=O)c2ccccc2Cl)n(Cc2ccccc2)c2nc3ccccc3nc12	13	62*	21*	1498	1811	1663
Cc1ccc(C)c(N2CCN(C(=O)CCCn3c(=S)[nH]c4cc5c(cc4c3=O)OCO5)CC2)c1	10	11	9	x	x	2000*
Clc1ccc(SCCCCN2CCNCC2)cc1	-5	0	6	1690	1834	1537
Cc1cccc(NC(=O)Cc2coc3ccc4ccccc4c23)n1	-5	-2	1	x	x	1485
COCCNC(=O)c1cccc(Nc2nc(-c3ccccc3)c3cc(Cl)ccc3n2)c1	1	0	0	1711	1652	1529
CC1Cc2ccccc2N1C(=O)CSc1nnnn1-c1ccc2c(c1)OCCO2 (stereo unspecified)	18	3	7	x	x	2058*
NS(=O)(=O)c1ccc(CCNC(=O)c2cc(-c3ccccc3)nc3ccccc23)cc1	-1	0	-1	1586	1708	1481
CCOC(=O)CSc1ncnc2c(C(=O)OCC)c3n(c12)CCC3	-1	-4	1	1710	1609	1464
Cc1ccccc1NC(=S)N(CCN1CCCCC1)Cc1ccco1	4	3	5	1622	2157	2001*
S=c1[nH]nc(-c2ccccc2)n1C1C=CCCC1 (stereo unspecified)	3	-4	5	1754	2316*	1669
CCN(CC)S(=O)(=O)c1ccc(N2CCOCC2)c(NC(=O)CC23CC4CC(CC(Br)(C4)C2)C3)c1	-9	1	-9	1498	1612	1512
CCn1c(SCC(=O)Nc2ccc(Cl)cc2)nc2nc3c(cc2c1=O)CCCC3	68*	4	0	1898	1677	2837*
COc1ccc(NC(=O)Cc2ccc(C)c(C)c2)cc1Cl	-2	-4	-3	1525	1629	1475
O=S(=O)(c1ccccc1)c1cnn2c(C(F)(F)F)cc(-c3ccc(F)cc3)nc12	4	5	21*	x	x	1524
O=c1cc2[nH]c3ccccc3c(=O)n2nc1-c1ccccc1	13	21	9	x	x	1869
COc1ccccc1NC(=O)CSc1ncnc2c1oc1ccccc12	2	13	-5	x	x	1618
CCn1c(SCC(=O)NC2CCCCC2)nnc1-c1cccs1	-14	4	-8	x	x	1351
O=C(CCCn1c(=O)[nH]c2ccc(Br)cc2c1=O)NCc1ccc(Cl)cc1	9	-3	31*	1575	3045*	1480
Cc1c(O)c(CN2CCCC2)cc2c1oc(=O)c1ccccc12	2	-3	3	x	x	1591
COC(=O)c1c(C)nc2nonc2c1N	-6	0	-1	1458	1526	1405
COc1ccc(-c2csc(N(CCc3ccc(OC)c(OC)c3)C(=O)COc3ccccc3)n2)cc1	3	11	15	x	x	2007*
CCOc1ccc(S(=O)(=O)c2c(C(=O)c3ccccc3)cnc3cc4c(cc23)OCCO4)cc1	-4	-6	7	2180*	2111	1938
SMILES	PPARg SRC2 recr	PPARg SRC3 recr	PPARg SRC-1 ag	SRC3 TRFRET art	SRC1 TRFRET art	TR-FRET SRC-2 ct
COC(=O)c1ccc(NC(=O)c2snnc2-c2ccccc2)cc1	-8	0	3	1514	1959	1385
CCn1c(=O)cc(OCC(=O)N2CCCC2)c2ccccc21	2	4	9	x	x	1703
COc1cc2cccc(OC)c(=O)c2c(O)c1OC	3	-2	6	1498	1983	1681
CC(C)(O)C#Cc1ccc(CN2CCN(C3CCCCC3)C(CCO)C2)cc1 (stereo unspecified)	1	-2	24*	1573	2568*	1582
O=C(Cc1cccs1)Nc1ccc(-c2nnc(-c3ccccc3)o2)cc1	11	3	21*	x	x	1692
COc1ccc(C2C(C(=O)c3cccs3)=C(O)C(=O)N2c2nnc(C)s2)cc1OC (stereo unspecified)	8	9	13	x	x	1679
Cc1onc(-c2c(F)cccc2Cl)c1C(=O)N1C=CC(C(F)(F)F)=NCC1	5	17	8	x	x	2038*
COc1cccc(C2C3=C(CCCC3=O)Nc3[nH]n(-c4ccccc4)c(=O)c32)c1 (stereo unspecified)	10	7	-1	1360	1713	1591
O=C(Cc1ccccc1[N+](=O)[O-])NCc1ccc2c(c1)OCO2	4	12	12	1639	2325*	1512
COc1ccc([N+](=O)[O-])cc1NC(=S)NC(NC(=O)C(c1ccccc1)c1ccccc1)C(Cl)(Cl)Cl (stereo unspecified)	7	4	3	x	x	2107*
CCCCNC(=O)CSc1nc2ccccc2n1S(=O)(=O)c1ccc(Br)cc1	11	-2	5	1649	1765	1974*
CCOC(=O)c1sc2nc(C)n(N)c(=O)c2c1C	6	6	9	1653	1913	1780
O=C(c1ccccc1)N1CCSC1=S	-3	-4	-3	x	x	1438
Nc1c(C(=O)Nc2ccccc2)sc2nc3c(c(-c4ccco4)c12)CCC3	10	14	6	x	x	1681
Cc1nc2ccccc2c(=O)n1NC(=O)c1ccco1	12	7	-2	x	x	2082*
COc1ccc(C(=O)Nc2cc(C)c3c(=O)oc4ccccc4c3n2)cc1	1	-5	24*	x	x	1536
CS(=O)(=O)Nc1ccc(C2=NN(C(=O)c3ccco3)C(c3ccccc3F)C2)cc1 (stereo unspecified)	-8	7	0	1641	1969	1579
Cc1ccc(NC(=O)CSc2ncnc3ccccc23)cc1S(=O)(=O)N1CCCCCC1	6	9	8	2506*	1799	1930
Cc1cc2nc(-c3ccc(SCC(=O)Nc4ccc(S(=O)(=O)NC5CC5)cc4)nc3)[nH]c2cc1C	10	3	13	3182*	2422*	2456*
O=C(CSc1ncnc2nc[nH]c12)Nc1nnc(SCc2ccc(Cl)c(Cl)c2)s1	6	0	2	1382	1759	1446
Oc1ccc(NCc2ccccc2OCc2ccccc2)cc1	29*	9	-10	1728	2043	2166*
Cc1ccccc1OCc1nc2ccccc2[nH]1	2	-1	3	1739	1770	1505
COc1cc(NC(=O)c2ccc(Cl)cc2Cl)ccc1-c1cc2ccccc2oc1=O	17	18	13	x	x	2335*
Cc1cc(C)c(C#N)c(N)n1	6	6	7	1419	1801	1627
COc1cccc(NC(=O)Cc2nc(-c3ccccc3)sc2-c2ccc(C)cc2)c1	-6	3	2	3358*	3241*	2590*
